USP1 inh – Inhibitors of USP1/UAF1: Primary Screen; Ubiquitin carboxyl-terminal hydrolase 1 (Homo sapiens), O94782; recombinant USP1/UAF1, Ub-Rhodamine cleavage fluorescence; Potency, µM (series often up to 57.1 µM), without a hit: at the highest dose activity change, negative = inhibition, hits mostly inhibitors; hit rate 0.23% among 390,000; note: potency is the fitted concentration of half-maximal effect; nearly all actives have a fitted effect of over 60% in size
Target sequence (O94782 whole entry, looked up): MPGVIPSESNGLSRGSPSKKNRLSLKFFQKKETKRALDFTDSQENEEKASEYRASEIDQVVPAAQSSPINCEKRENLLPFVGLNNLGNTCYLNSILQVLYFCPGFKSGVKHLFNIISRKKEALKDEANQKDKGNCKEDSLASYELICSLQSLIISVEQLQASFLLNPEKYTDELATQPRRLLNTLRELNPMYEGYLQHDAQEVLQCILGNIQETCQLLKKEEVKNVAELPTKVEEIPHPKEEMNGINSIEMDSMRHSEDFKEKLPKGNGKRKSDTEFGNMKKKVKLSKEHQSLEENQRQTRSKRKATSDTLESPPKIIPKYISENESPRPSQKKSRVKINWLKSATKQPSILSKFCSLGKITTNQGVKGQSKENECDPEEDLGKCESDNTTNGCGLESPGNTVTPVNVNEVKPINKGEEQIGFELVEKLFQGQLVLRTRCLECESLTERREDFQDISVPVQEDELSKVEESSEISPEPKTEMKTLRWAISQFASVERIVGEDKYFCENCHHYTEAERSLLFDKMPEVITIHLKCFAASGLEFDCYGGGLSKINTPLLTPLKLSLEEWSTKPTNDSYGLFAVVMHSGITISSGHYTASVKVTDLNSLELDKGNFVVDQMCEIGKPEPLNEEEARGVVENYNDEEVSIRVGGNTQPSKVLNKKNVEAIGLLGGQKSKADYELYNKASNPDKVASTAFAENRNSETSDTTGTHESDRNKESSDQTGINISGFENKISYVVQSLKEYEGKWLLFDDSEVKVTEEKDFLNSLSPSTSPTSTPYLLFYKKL
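Step one: compound is pinned into 1nM USP1/UAF1 in HEPES pH 7.8 buffer with TCEP. Step two: 15 min room-temperature incubation. Step three: Ub-Rho (150nM final) starts cleavage, tracked by fluorescence over six one-minute reads.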
Tau fluor cs – Counterscreen qHTS for Inhibitors of Tau Fibril Formation, Fluorescence Polarization; tau K18 P301L Alexa594 fluorescence, heparin fibrillization; AID 1463, 2008; hit rate 0.93% among 280,000; Potency, µM (titrated, usually from 57.7 µM), inactives show top-dose activity change, negative = decrease; note: potency is the fitted concentration of half-maximal effect; nearly all actives have a fitted effect of over 55% in size
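Human tau K18 P301L (15 uM unlabeled, 0.24 uM Alexa 594-labeled) in 100 mM sodium acetate pH 7 with 20 uM heparin, 6 hr at 37 C. ThT 30 uM added, 1 hr ambient; Alexa 594 FP and total fluorescence read at 555/632 nm.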
Tau fibril ThT – qHTS for Inhibitors of Tau Fibril Formation, Thioflavin T Binding; Microtubule-associated protein tau (Homo sapiens), P10636; AID 1460, 2008; Potency, µM (series often up to 57.4 µM), without a hit: top-dose activity, negative = inhibition, hits mostly inhibitors; recombinant tau K18 P301L, heparin-induced fibrillization, ThT fluorescence; hit rate 2.1% among 270,000; note: potency is the fitted concentration of half-maximal effect; nearly all actives have a fitted effect of over 55% in size
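ThT emission at 510 nm, taken 1 hr after adding 30 uM dye, quantifies aggregates formed when 20 uM heparin acts on human tau K18 P301L for 6 hr at 37 C.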
Coupling enz – qHTS Assay for Inhibitors of Fructose-1,6-bisphosphate Aldolase from Giardia Lamblia: Coupling assay counterscreen. coupling enzyme system counterscreen, AmpLite Red fluorescence. activity change, negative = inhibition, % at 58.2 µM, hits read low. hit rate 0.67% among 290,000. AID 2472, 2010; in the data active = activity change below about -30%
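Activity here indicates interference with the coupling reaction, not aldolase inhibition. Compounds at 57.5 uM final met coupling enzymes for 10 min at RT; substrate and AmpLite Red detection followed, with a 525/598 nm fluorescence read after 20 min.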
Tau FP inhib – qHTS for Inhibitors of Tau Fibril Formation, Fluorescence Polarization; Microtubule-associated protein tau (Homo sapiens), P10636; K18 P301L tau heparin fibrillization, Alexa594 FP, 6 h; Potency, µM (titrated, usually from 57.7 µM), inactives show top-dose activity, negative = inhibition, most hits filed as inhibitors; hit rate 0.39% among 280,000; note: potency is the fitted concentration of half-maximal effect; nearly all actives have a fitted effect of over 55% in size
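K18 P301L tau (15 uM unlabeled/0.24 uM Alexa 594-labeled, final) + compound + heparin 20 uM final; 100 mM NaOAc pH 7; 6 hr 37 C; ThT 30 uM final added, 1 hr RT; FP ex 555/em 632 nm.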
Starred values were filed as active, the others as inactive; ? = inconclusive; . = no result shown; ! = a repeat was not active; [ ] = remark or other dose. A selection: hits, their analogues and other compounds. The true share with any hit is near 2.3%. Unless noted, calls come from the whole dose curve; as a rule, active = well fitted curve in the direction sought with a large enough effect; inconclusive = small, poorly fitted or top-dose-only effect, or another doubt; inactive = no such curve, though single readings can be large; an effect the other way counts as inactive or inconclusive. % is set by controls: 0 for no effect and ±100 for the full control effect.

SMILES	USP1 inh	Tau fluor cs	Tau fibril ThT	Coupling enz	Tau FP inhib
CCOC(=O)c1ccc(NC(=O)c2ccc(CN3C(=O)CCn4nc(C)cc43)cc2)cc1	-11%	-7%	18%	.	-4%
COc1c(OC(C)=O)ccc(/C=C/c2ccc3cccc(OCc4ccccc4)c3n2)c1[N+](=O)[O-]	-8%	?	?	0	-1%
Oc1cc(Br)ccc1C=Nc1ccc(N2CCCCC2)cc1	-26%	?	14µM*	-6	-8%
Cc1cccc(OC(C)C(=O)N2CCC(c3nc4ccccc4o3)CC2)c1C (configuration not stated)	-22%	0%	-12%	.	11%
Cc1cccc(NC(=O)CSc2nc3ccc(NC(=O)c4cccs4)cc3s2)c1	-25%	?	5%	.	?
CCOC(=O)Cn1nnc(-c2cc(OC)c(OC)c(OC)c2)n1	-9%	-1%	0%	0	-2%
Cc1cccc(N=C2NC(=O)/C(=C/c3cccn3C)S2)c1C	-21%	-21%	?	0	-4%
CC1CCCCN1S(=O)(=O)c1ccc(C(=O)Nc2ccccc2-c2nc3ccccc3[nH]2)cc1 (configuration not stated)	-11%	?	16%	-3	14µM*
C(=N\Nc1nc(-c2ccccc2)cs1)/c1ccncc1	-3%	13µM*[quencher]	16µM*	2	7%
Cc1ccc(NC(=S)NNC(=S)Nc2ccc(C)cc2)cc1	-17%	.	.	.	.
Nc1nc(-c2c[nH]c3ccccc23)cs1	-6%	16µM*[quencher]	16µM*	-9	?
CC(=O)Nc1ccc(N=Cc2nc(-c3ccc(C)cc3)oc2O)cc1	9%	?	4.5µM*	2	1%
CCOc1ccc2nc(NC(=O)Nc3cccs3)sc2c1	-28%	14µM*[quencher]	?	-2	?
CC1CCCCN1C(=O)c1cccc(NC2=C(Cl)C(=O)N(Cc3ccccc3)C2=O)c1 (configuration not stated)	-19%	.	.	.	.
O=S(=O)(NCc1ccc(F)cc1)c1ccc2[nH]c3c(c2c1)CCCC3	-10%	13µM*[quencher]	-5%	.	10%
COc1cc(C(=O)Nc2nc3c(s2)Cc2c(Br)ccc(OC)c2-3)cc(OC)c1OC	-19%	-30%	?	.	-10%
O=C(CCCn1c2ccccc2c(=O)c2ccccc21)Nc1ccc(F)cc1Cl	-9%	-24%	?	.	-7%
O=C(CC1Sc2ccc(C(F)(F)F)cc2NC1=O)Nc1ccc(Cl)c(C(F)(F)F)c1 (configuration not stated)	-32%	?	-5%	.	11µM*
CCn1ccc2cc(S(=O)(=O)N3CCC(C(=O)NCC(C)c4ccccc4)CC3)ccc21 (configuration not stated)	-31%	-19%	-2%	.	2%
O=C(NCCCO)c1ccc2nc(-c3ccco3)c(-c3ccco3)nc2c1	?	4.5µM*[quencher]	5µM*	-29	8.9µM*
CCc1cc(C(=O)N=Nc2c(O)[nH]c3c(Br)cc(Br)cc23)c2ccccc2n1	-15%	?	7.1µM*	1	-1%
CCN(CC)C(=O)C1=C(C)Nc2nc3ccccc3n2C1c1cccc(Cl)c1 (configuration not stated)	-16%	-17%	-15%	.	14%
CCOC(=O)c1[nH]c(C)c(CCC(=O)NCc2ccc(C)cc2)c1C	4%	-2%	-5%	.	6%
CCOC(=O)CN1C(=O)S/C(=C/c2cccc([N+](=O)[O-])c2O)C1=O	-5%	-23%	13µM*	9	4%
O=[N+]([O-])c1ccc(N/N=C\c2cccn2-c2ccccc2)nc1	-6%	16µM*[quencher]	7.1µM*	2	16%
SMILES	USP1 inh	Tau fluor cs	Tau fibril ThT	Coupling enz	Tau FP inhib
Cc1cccc(-c2nc3scc(CCNC(=O)c4ccccc4Cl)n3n2)c1	-5%	-16%	-10%	.	0%
CCc1ccc(NC(=O)CSC2=C(C#N)C(c3ccco3)C3=C(CCCC3=O)N2)cc1 (configuration not stated)	-20%	?	-13%	0	-10%
O=C(/C(=C/O)N=Nc1ccccc1Cl)c1ccccc1	-19%	-21%	28µM*	2	-11%
CCOC(=O)c1[nH]c2ccc(Cl)cc2c1NC(=O)/C=C/c1ccc2c(c1)OCO2	-19%	-22%	11%	4	-12%
O=C(O)CCCn1c(O)c(C=C2N=c3ccccc3=N2)sc1=S	-18%	-24%	?	3	-3%
CCN1CCN(c2ccc(NC(=O)c3ccc(Br)o3)cc2)CC1	-8%	.	.	2	.
Cc1cccc(NC(=O)C2SC(=Nc3c(C)cccc3C)C(C(=O)N3CCOCC3)=C2N)c1 (configuration not stated)	-14%	?	7.1µM*	-5	?
CCOc1cccc(-c2cc(=O)[nH][nH]2)c1	-7%	-21%	3.5µM*	-11	?
Cc1ccc(S(=O)(=O)Nc2ccc(Br)cc2C(NCC(=O)O)c2ccccc2)cc1 (configuration not stated)	-8%	-5%	-2%	9	4%
CN(C)/C=C1\C=C2C(=O)c3ccccc3N2C1=O	4.5µM*	-1%	?	-1	-1%
N#Cc1ccc(NC(=O)COCc2cc(-c3ccco3)on2)cc1	-15%	-14%	-16%	.	-7%
Cn1cnnc1Sc1ccc(C(=O)OCC(=O)Nc2cc(Cl)cc(Cl)c2)cc1[N+](=O)[O-]	-1%	13µM*[quencher]	?	0	-4%
C/C(=N\Nc1nc2ccccc2[nH]1)c1ccc2c(c1)OCCO2	-18%	?	14µM*	2	2%
CC(C)(C)OC(=O)N1CCC(c2c(C(=O)NCCN3CCC(Cc4ccccc4)CC3)cnn2-c2ccccc2)CC1	-6%	-12%	?	.	-7%
COc1cc2c(-c3ccccc3Cl)nc3c(c(C)nn3-c3ccccc3)c2cc1OC	?	-23%	4%	.	?
O=C1c2cccc3cc([N+](=O)[O-])cc(c23)C(=O)N1/N=C/c1ccc(O)cc1O	-14%	13µM*[quencher]	?	-3	-10%

Screening data from PubChem.
